Results taken from PubChem BioAssay AID1159580 (chemical genetic matrix, 2015).
Hit rate of the full screen: of about 5,500 compounds, about 2,000 (36%) were called active. Another 18% or so got no clear call; they are omitted. Cut-off read from the data, not from the text of the source: active = normalized growth mostly below about 0.91 (no sharp cut-off); inconclusive = no clear call, values can overlap the other calls; inactive = mostly above about 0.92. This is one part of the list.

Experiment: chemical genetic growth profiling, strain panel (AID 1159580);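 note: tested at 20 µM; growth read once vehicle control cultures reached saturation at 30 °C; 1 = growth at the plate median or of vehicle wells; lower values mean less growth of the strain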
Details: S. cerevisiae deletion strains, growth OD
[1] = locus YHR030C, strain SLT2, active compounds read low
[2] = locus YHR079C, strain IRE1, active compounds read low
[3] = locus YJL095W, strain BCK1, active compounds read low
[4] = locus YJR066W, strain TOR1, active compounds read low
[5] = locus YLR113W, strain HOG1, active compounds read low
[6] = locus YNL183C, strain NPR1, active compounds read low
[7] = locus YOR231W, strain MKK1, active compounds read low
[8] = locus YPL256C, strain CLN2, active compounds read low

Measured: normalized growth

Cc1onc(-c2ccccc2Cl)c1-c1nc2ccccc2c(=O)o1
inactive: locus YAR019C, strain CDC15, active compounds read low 0.97 | locus YBL105C, strain PKC1, active compounds read low 0.975 | locus YBR135W, strain CKS1, active compounds read low 0.975 | locus YBR136W, strain MEC1, active compounds read low 0.973 | locus YBR160W, strain CDC28, active compounds read low 0.971 | locus YDL017W, strain CDC7, active compounds read low 0.969 | locus YDL028C, strain MPS1, active compounds read low 0.979 | locus YDL101C, strain DUN1, active compounds read low 0.963 | locus YDL108W, strain KIN28, active compounds read low 0.97 | locus YDL132W, strain cdc53, active compounds read low 0.975 | locus YDL214C, strain PRR2, active compounds read low 0.968 | locus YDR052C, strain DBF4, active compounds read low 0.969 | locus YDR054C, strain cdc34, active compounds read low 0.964 | locus YDR226W, strain ADK1, active compounds read low 0.97 | locus YDR477W, strain SNF1, active compounds read low 0.962 | locus YER123W, strain YCK3, active compounds read low 0.953 | locus YER133W, strain GLC7, active compounds read low 0.984 | locus YFL009W, strain cdc4, active compounds read low 0.974 | locus YFL029C, strain CAK1, active compounds read low 0.956 | locus YFR003C, strain YPI1, active compounds read low 0.972 | locus YFR019W, strain FAB1, active compounds read low 0.979 | locus YFR028C, strain CDC14, active compounds read low 0.973 | locus YGR040W, strain KSS1, active compounds read low 0.96 | locus YGR052W, strain FMP48, active compounds read low 1.03 | locus YGR092W, strain DBF2, active compounds read low 0.983 | [1] 0.958 | [2] 0.936 | locus YHR082C, strain KSP1, active compounds read low 0.991 | locus YHR205W, strain SCH9, active compounds read low 0.932 | locus YIL147C, strain SLN1, active compounds read low 0.969 | [3] 0.954 | locus YJL128C, strain PBS2, active compounds read low 0.925 | locus YJL157C, strain FAR1, active compounds read low 0.987 | locus YJR016C, strain ILV3, active compounds read low 0.974 | locus YJR066W, strain TOR1 (second series), active compounds read low 0.967 | [4] 0.978 | locus YKL048C, strain ELM1, active compounds read low 0.947 | locus YKL067W, strain YNK1, active compounds read low 0.961 | locus YKL101W, strain HSL1, active compounds read low 0.939 | locus YKL193C, strain SDS22, active compounds read low 0.969 | locus YKL203C, strain TOR2, active compounds read low 1.02 | [5] 0.872 | locus YLR133W, strain CKI1, active compounds read low 0.965 | locus YLR403W, strain SFP1, active compounds read low 0.953 | locus YML070W, strain DAK1, active compounds read low 0.956 | locus YMR001C, strain CDC5, active compounds read low 0.974 | locus YMR205C, strain PFK2 (second series), active compounds read low 0.955 | locus YMR277W, strain FCP1, active compounds read low 0.987 | locus YNL006W, strain LST8, active compounds read low 0.982 | locus YNL020C, strain ARK1, active compounds read low 0.969 | locus YNL161W, strain CBK1, active compounds read low 0.969 | [6] 0.96 | locus YNL207W, strain RIO2, active compounds read low 0.97 | locus YNL222W, strain SSU72, active compounds read low 0.975 | locus YNL307C, strain MCK1 (second series), active compounds read low 0.987 | locus YOL078W, strain AVO1, active compounds read low 0.976 | locus YOL136C, strain PFK27, active compounds read low 0.958 | locus YOR061W, strain CKA2, active compounds read low 0.961 | locus YOR119C, strain RIO1, active compounds read low 0.983 | [7] 0.929 | locus YOR329C, strain SCD5, active compounds read low 0.966 | locus YPL031C, strain PHO85, active compounds read low 0.978 | locus YPL153C, strain RAD53, active compounds read low 0.956 | locus YPL204W, strain HRR25, active compounds read low 0.978 | locus YPL209C, strain IPL1, active compounds read low 0.969 | [8] 0.882 | locus YPR025C, strain CCL1, active compounds read low 0.975 | locus YPR106W, strain ISR1, active compounds read low 0.96 | locus YPR111W, strain DBF20, active compounds read low 0.963 | strain NNK1, active compounds read low 0.958 | strain TSCII, active compounds read low 0.968

COc1ccccc1OCC(O)CN1CCN(CC(=O)Nc2c(C)cccc2C)CC1 (stereo not drawn)
inactive: locus YAL013W, strain DEP1, active compounds read low 0.996 | locus YAL021C, strain ccr4, active compounds read low 0.991 | locus YAL026C, strain drs2, active compounds read low 1.03 | locus YAL030W, strain snc1, active compounds read low 1.01 | locus YAL040C, strain CLN3, active compounds read low 1 | locus YBL061C, strain skt5, active compounds read low 1.02 | locus YBR009C, strain hhf1, active compounds read low 0.986 | locus YBR023C, strain chs3, active compounds read low 1.03 | locus YBR171W, strain sec66, active compounds read low 1.02 | locus YBR231C, strain swc5, active compounds read low 0.991 | locus YBR279W, strain paf1, active compounds read low 1.02 | locus YCL011C, strain gbp2, active compounds read low 1.01 | locus YCL016C, strain dcc1, active compounds read low 1.04 | locus YCL061C, strain MRC1 (second series), active compounds read low 1 | locus YCL061C, strain MRC1, active compounds read low 0.993 | locus YCL069W, strain vba3, active compounds read low 1.02 | locus YCR088W, strain abp1, active compounds read low 1.02 | locus YDL005C, strain med2, active compounds read low 1 | locus YDL040C, strain nat1, active compounds read low 1 | locus YDR001C, strain nth1, active compounds read low 1 | locus YDR069C, strain doa4, active compounds read low 0.991 | locus YDR137W, strain rgp1, active compounds read low 1.06 | locus YDR159W, strain sac3, active compounds read low 0.912 | locus YDR195W, strain ref2 0.993 | locus YDR297W, strain sur2, active compounds read low 1 | locus YDR334W, strain swr1, active compounds read low 1 | locus YDR335W, strain msn5, active compounds read low 1.01 | locus YDR363W, strain ESC2, active compounds read low 0.998 | locus YDR392W, strain spt3, active compounds read low 0.942 | locus YEL003W, strain gim4, active compounds read low 0.976 | locus YEL037C, strain rad23, active compounds read low 1.01 | locus YEL061C, strain CIN8 (second series), active compounds read low 0.997 | locus YER002W, strain NOP16, active compounds read low 0.993 | locus YER015W, strain faa2, active compounds read low 1.01 | locus YER016W, strain bim1, active compounds read low 1.03 | locus YER111C, strain swi4, active compounds read low 1.02 | locus YER155C, strain BEM2 (second series), active compounds read low 0.957 | locus YFR010W, strain ubp6, active compounds read low 0.97 | locus YGL167C, strain pmr1, active compounds read low 0.989 | locus YGL173C, strain kem1, active compounds read low 0.987 | locus YGL227W, strain vid30, active compounds read low 1.02 | locus YGL240W, strain doc1, active compounds read low 0.987 | locus YGL253W, strain hxk2, active compounds read low 1.06 | locus YHR013C, strain ard1, active compounds read low 1.03 | locus YHR027C, strain rpn1, active compounds read low 0.988 | [1] 1.06 | [2] 1.05 | locus YHR142W, strain chs7, active compounds read low 1.02 | locus YJL092W, strain hpr5, active compounds read low 1 | locus YJL095W, strain BCK1 (second series), active compounds read low 1.02 | [3] 1.02 | locus YJL115W, strain asf1, active compounds read low 1 | locus YJL129C, strain trk1, active compounds read low 1.03 | locus YJL154C, strain vps35, active compounds read low 1 | locus YJL164C, strain tpk1, active compounds read low 0.979 | locus YJL166W, strain qcr8, active compounds read low 0.997 | [4] 0.977 | locus YJR075W, strain HOC1, active compounds read low 1 | locus YKL160W, strain elf1, active compounds read low 1.01 | locus YKR026C, strain gcn3, active compounds read low 1 | locus YKR091W, strain srl3, active compounds read low 1 | locus YLL001W, strain dnm1, active compounds read low 0.964 | locus YLL026W, active compounds read low 1.01 | locus YLL041C, strain sdh2, active compounds read low 1.02 | locus YLR027C, strain aat2, active compounds read low 1 | [5] 0.982 | locus YLR221C, strain rsa3, active compounds read low 0.972 | locus YLR258W, strain gsy2, active compounds read low 1.03 | locus YLR262C, strain YPT6 (second series), active compounds read low 1.02 | locus YLR320W, strain mms22, active compounds read low 0.937 | locus YLR342W, strain FKS1, active compounds read low 1.02 | locus YLR357W, strain rsc2, active compounds read low 0.99 | locus YLR370C, strain arc18, active compounds read low 1.01 | locus YLR384C, strain iki3, active compounds read low 0.997 | locus YML120C, strain ndi1, active compounds read low 0.976 | locus YMR058W, strain fet3, active compounds read low 1.01 | locus YMR125W, strain sto1, active compounds read low 1.01 | locus YMR129W, active compounds read low 0.988 | locus YMR205C, strain PFK2, active compounds read low 1 | locus YMR231W, strain pep5, active compounds read low 1 | locus YMR307W, strain GAS1, active compounds read low 1.02 | locus YNL071W, strain lat1, active compounds read low 1 | locus YNL153C, strain GIM3, active compounds read low 1.06 | locus YNL175C, strain NOP13, active compounds read low 1.01 | [6] 0.963 | locus YNL197C, strain WHI3, active compounds read low 1.01 | locus YNL209W, strain ssb2, active compounds read low 1.02 | locus YNL224C, strain SQS1, active compounds read low 1.01 | locus YNL248C, strain rpa49, active compounds read low 1.07 | locus YNL322C, strain KRE1 (second series), active compounds read low 1.02 | locus YNR049C, strain mso1, active compounds read low 1 | locus YOR001W, strain rrp6, active compounds read low 0.924 | locus YOR070C, strain gyp1, active compounds read low 1.01 | locus YOR080W, strain dia2, active compounds read low 1.01 | locus YOR083W, strain WHI5 (second series), active compounds read low 1.02 | locus YOR083W, strain WHI5, active compounds read low 0.974 | locus YOR106W, strain vam3, active compounds read low 1.04 | [7] 1.01 | locus YOR265W, strain rbl2, active compounds read low 0.98 | locus YOR270C, strain vph1, active compounds read low 0.991 | locus YOR290C, strain snf2, active compounds read low 1.06 | locus YPL051W, strain arl3, active compounds read low 1.04 | locus YPL078C, strain atp4, active compounds read low 1.07 | locus YPL106C, strain sse1, active compounds read low 1.1 | locus YPL240C, strain hsp82, active compounds read low 1 | locus YPL241C, strain CIN2, active compounds read low 1.01 | [8] 1.05
